# Pf Dd2 growth – Plasmodium falciparum Dd2 growth inhibition | P. falciparum Dd2 growth, SYBR Green, 72 h | Potency, µM (top dose mostly 28.9 µM), for inactives: at the highest dose activity, negative = inhibition, actives largely listed as inhibitors | actives 4.3% (n = 120,000); active = well fitted inhibition curve with a large enough effect;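 note: plate controls were DMSO vehicle for no effect and reference drug for full effect; nearly all actives have a fitted effect of over 65% in size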
#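 Readout: SYBR Green fluorescence, 485 nm excitation, 535 nm emission, after ~16 h lysis at 37C. Before that, Dd2-infected red cells (2.5% hematocrit) grew 72 h with compound, 29 uM top final concentration.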
# An asterisk follows results filed as active; i = inactive; [ ] = dose if it differs, or a comment. This excerpt belongs to a sample that is enriched for hits. Potency is the fitted concentration of half-maximal effect.
SMILES,Pf Dd2 growth
COc1cccc(N2CCN(S(=O)(=O)c3cc(-c4cc(C)no4)ccc3C)CC2)c1,i
COc1ccc(CN2CCc3nc(C4CC4)nc(-c4ccc(O)cc4)c3CC2)cc1,4µM*
O=C1NC2(CCCN(C(=O)c3ccc(F)cc3)C2)COc2ccccc21 (stereo not drawn),i
Clc1cnccc1CN1CCNc2cnc(-c3ccccc3)cc2C1,i
Cc1cc(C(=O)N2C[C@@H](Oc3ccccc3)C[C@@H]2C(=O)N2CCOCC2)nn1C,-7%
CCCCN(CC)CCCNC(=O)c1cc2c(-c3ccc(OC)c(OC)c3)nn(C)c2s1,7.9µM*
Cc1ccc(NC(=O)Cn2c(-c3ccc(F)cc3)nc(C)c(CCO)c2=O)c(Cl)c1,i
Cc1cccc(NC(=O)N2CCCC(Cn3cnc4cccnc43)C2)c1 (stereo not drawn),-17%
O=C1NC(=NC2CCCC2)C2(CCCN(Cc3ccccc3)C2)N1c1cccnc1 (stereo not drawn),-13%
O=C(c1ccco1)N1CCN(C(=O)C2CN(S(=O)(=O)C3CC3)CC23CCCCC3)CC1 (stereo not drawn),i
COc1ccc(C(=O)N[C@@H]2CN(C(=O)NCc3ccccc3)CCC[C@H]2O)cc1,i
C=CCC1(CO)CCCN(Cc2nc(C)cc(-c3ccccc3)n2)C1 (stereo not drawn),8.9µM*
CC1CCN(S(=O)(=O)C2CCS(=O)(=O)C2)CC1 (stereo not drawn),-7%
COc1ccc(C(=O)N2CCc3nc(C)nc(-c4ccc(Cl)cc4)c3CC2)cc1,i
OCCc1ccc(Nc2cnc3ccc(-c4cccc(CO)c4)nn23)cc1,i
O=C(NCc1ccc(F)cc1)c1nc(-c2ccccc2)c2cnccn12,4µM*
Cc1nn(-c2ccccc2[N+](=O)[O-])c(C)c1[C@@H]1C=C[C@@H](NCc2ccco2)C1,11µM*
COc1ccc(-c2nn(-c3ccccc3)cc2CN2CCCC(CO)C2)c(F)c1 (stereo not drawn),8.9µM*
COc1cccc(C(=O)N2CCC[C@H]2c2nc(-c3ccccc3)no2)c1,13%
CCNC(=O)[C@@H]1C[C@H](NC(=O)Cc2ccccc2F)CN1C1CCOCC1,2%
Clc1cc(NC2CCOCC2)n2nccc2n1,i
Cc1ccsc1CN1CCc2nc(N3CCN(C)CC3)[nH]c(=O)c2CC1,i[5.79 µM]
Cc1cn2nc(C(=O)NCc3ccco3)cc2c(=O)[nH]1,8%
Cn1nccc1C(=O)N1C[C@@H](COCC2CC2)[C@H](c2ccccn2)C1,19%
CC1=C[C@@H](CNCc2ccncc2)[C@H](C(C)C)C[C@H]1Cc1nnc(C)o1,i
SMILES,Pf Dd2 growth
COc1cccc(C(=O)NCc2nnc3c(-c4nc(C)no4)cccn23)c1,-30%
Cc1noc(C)c1CC(=O)N[C@@H]1CN(S(C)(=O)=O)C[C@H]1CN(C)C,44%
Cc1nnc(-c2cc(C(=O)NCc3ccco3)ccn2)n1Cc1cccnc1,-14%[44.1 µM]
Cc1cccc(Cn2cc(/C=C(/C#N)C(=O)Nc3cccc(Cl)c3)c3ccccc32)c1,3.5µM*
COc1ccc(-n2ncc(C(=O)N3CCN(C(=O)c4ccco4)CC3)c2C2CCN(C(=O)OC(C)(C)C)CC2)cc1,38%
Cc1ccc(C(=O)N[C@@H]2CN(c3ncccn3)C[C@H]2CO)cn1,-23%
O=C1CCC2(CNC(=O)c3ccc4ncccc4c3)CCCC=C2N1 (stereo not drawn),-23%
Cn1nccc1CN1CC2(C1)NC(=O)c1ccccc1O2,-17%[44.1 µM]
O=C(O)c1ccc2c(c1)n(Cc1cccc(F)c1)c(=O)c1ccnn12,i
Cc1ccccc1Nc1c(-c2c[nH]c3ccccc23)nc2ccc(Cl)cn12,i
C=CCNC(=O)N[C@H]1C[C@@H](C(=O)N[C@@H](C(=O)OC)C(C)C)N(C(=O)CSC)C1,-17%[44.1 µM]
Cc1ccc(-c2nnc(C3CN(C(=O)c4cccc(Cl)c4)CC34CCOCC4)o2)cc1 (stereo not drawn),i
COc1ccc(C2NC(=O)NC(C)=C2C(=O)Nc2ccccc2)cc1OC (stereo not drawn),-23%
O=C1NC(=NC2CCCCC2)C2(CCCN(Cc3ccccc3)C2)N1c1cc(F)cc(F)c1 (stereo not drawn),7.1µM*
COCc1ccc(C(=O)N2CC[C@@H](NC(=O)c3cnccn3)[C@H](O)C2)s1,1%
CCc1ccc(CN2CCCC(CO)(Cc3ccc(F)cc3F)C2)cc1 (stereo not drawn),-2%
O=C(c1ccc(Cl)s1)N1CCC2(CNS(=O)(=O)c3cnccc3O2)C1 (stereo not drawn),12%
COc1ccc(C)cc1NC(=O)CN1C(=O)NC2(CCCCC2)C1=O,-17%
Cc1ccc(-c2nnc(Nc3ccc(O)cc3)c3ccccc23)cc1S(=O)(=O)NCC1CCCO1 (stereo not drawn),5µM*
CNC(=O)[C@H]1C[C@H](Oc2cccnc2)CN1S(=O)(=O)c1ccccc1,-16%
Cc1ccc(CNC(=O)CN2C(=O)NC3(CCCCC3)C2=O)cc1,-2%
COc1ccc(-c2nc3ccccc3n2Cc2ccc(Cl)cc2)cc1,-10%
CCOC(=O)C1(Cc2ccc(Cl)cc2)CCN(Cc2ccc(OC)cc2O)CC1,0.089µM*
Cc1ccc(OCC(=O)Nc2ccc3nc(Nc4cccc(Cl)c4)cc(C)c3c2)cc1,36%
O=C1CC(c2ccccc2)N(C(=O)CNC(=O)c2n[nH]c3ccccc23)CCCCCCN1 (stereo not drawn),10µM*
SMILES,Pf Dd2 growth
O=C([C@@H]1C[C@H](Oc2cccnc2)CN1C(=O)c1ccncc1)N1CCCC1,-24%
O=C1[C@@H]2C[C@@H](CN2C2COC2)Oc2ccccc2N1Cc1ccc(OC(F)(F)F)cc1,i
COc1ccc(NC(=O)Cn2cnc3sc(C)c(S(=O)(=O)N4CCN(C)CC4)c3c2=O)cc1Cl,10%
O=C(c1ccc(F)cc1)n1nc(-c2ccccc2)nc1NCc1ccco1,32%
COCCOCC(=O)N1Cc2ccccc2OC2(CCN(C)CC2)C1,i
O=C(c1[nH]nc2c1CCc1ccccc1-2)N1CCC(c2noc(-c3cccnc3)n2)C1 (stereo not drawn),i[5.79 µM]
CCCc1cc(C(=O)N2CCC(n3nccc3NC(=O)c3ccccc3C)CC2)n(C)n1,-10%
NC(=O)CCNC(=O)[C@@H]1C[C@@H](NS(=O)(=O)c2cccs2)CCN1C(=O)COCC(=O)O,6%
CC1=C[C@@H](CNC(=O)CCC(=O)O)[C@H](C(C)C)C[C@H]1CC(=O)NCc1cccnc1,8%[44.1 µM]
OC1(c2csc(CN3CCc4ccccc4C3)n2)CCN(CC2CCCCC2)CC1,3.2µM*
CCc1nc2c(c(-c3ccc(O)cc3)n1)CN(Cc1ccc(OC)cc1)CC2,-17%
Cc1nc(C)c(C(=O)NCCn2c(C)cnc2-c2cccnc2)s1,10%
CCn1ccc(C(=O)N2CCC(F)(c3nc(-c4ccncc4)no3)CC2)n1,-8%
Cc1ccc(C(=O)N2CCc3cn(C)c4cccc(c34)C2)cc1,-23%
CCN1C(=O)C2(CCN(C(=O)c3c(C)noc3C)CC2)c2ccccc21,3.5µM*
Cc1sc2nc(CCN)nc(N(C)CCCCN3CCOCC3)c2c1C,i
Cc1cccc(-c2ccc3c(c2)C(=O)N2CC[C@H](NC(=O)NC(C)C)C[C@H]2C(=O)N3)c1C,-4%[44.1 µM]
O=C(c1ccc(F)cc1)N1CCC(N2CCCCCC2=O)CC1,3%[44.1 µM]
CCC(=O)Nc1ccc2nc(SCCOc3ccccc3)sc2c1,i
COc1cccnc1C(=O)N1CCC(N2CCCC(C(=O)N3CCCC3)C2)CC1 (stereo not drawn),15%

# Assay outcomes as filed in PubChem.
